Rows were chosen to be rich in hits. Some 3.5% of all compounds tested hit in one or more screens of this group.
FBW7 act: human FBW7 E3 ligase activation, primary screen; normalized activity (activation), % at 26.1 µM; AlphaScreen FBW7–phospho-cyclin E peptide binding, activator screen; hit rate 0.13% among 650,000; in the data active = normalized activity above about 1.9%;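 note: purified mutant Fbw7 with reduced substrate affinity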
Target sequence (Q969H0 whole entry, looked up): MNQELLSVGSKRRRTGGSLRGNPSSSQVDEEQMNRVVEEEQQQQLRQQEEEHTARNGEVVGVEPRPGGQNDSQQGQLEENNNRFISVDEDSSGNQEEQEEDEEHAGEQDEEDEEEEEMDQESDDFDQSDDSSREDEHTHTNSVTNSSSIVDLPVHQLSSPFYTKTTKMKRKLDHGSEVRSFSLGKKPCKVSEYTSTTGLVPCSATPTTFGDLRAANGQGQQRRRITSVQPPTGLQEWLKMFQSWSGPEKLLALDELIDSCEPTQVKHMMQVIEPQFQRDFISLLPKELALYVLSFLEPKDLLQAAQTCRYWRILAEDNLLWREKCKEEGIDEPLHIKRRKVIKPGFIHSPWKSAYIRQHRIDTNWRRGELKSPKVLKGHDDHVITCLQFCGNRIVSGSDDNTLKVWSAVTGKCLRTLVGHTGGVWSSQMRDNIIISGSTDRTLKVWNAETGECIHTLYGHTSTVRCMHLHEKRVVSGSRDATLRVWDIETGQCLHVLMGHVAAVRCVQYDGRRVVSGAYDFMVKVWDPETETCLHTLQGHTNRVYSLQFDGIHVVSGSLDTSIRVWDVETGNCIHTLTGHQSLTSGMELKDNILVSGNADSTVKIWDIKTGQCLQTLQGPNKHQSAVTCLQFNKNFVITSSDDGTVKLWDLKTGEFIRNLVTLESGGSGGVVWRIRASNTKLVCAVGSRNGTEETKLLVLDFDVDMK
TEAD-YAP block: TEAD-YAP interaction inhibition; hit rate 1.4% among 640,000; inhibition, % at 9.12 µM; AID 1259422; HEK-TIYL cells, TEAD-Gal4/YAP UAS-luciferase luminescence; in the data active = inhibition above about 32%;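 note: 0% = median of test compound wells and 100% = reference inhibitor wells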
GPR151 ag: activates the human receptor GPR151; Q8TDV0; PathHunter beta-arrestin GPR151 cells, luminescence; activation, % at 11.2 µM; hit rate 1% among 650,000; AID 1508602; in the data active = activation above about 4.9%;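 note: 0% = median of compound wells and 100% = cells with positive control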
MITF inh: blocks human microphthalmia-associated transcription factor. AlphaScreen MITF homodimerization, bead proximity signal. inhibition, % at 2.6 µM. hit rate 0.91% among 650,000. AID 1259374; in the data active = inhibition above about 50%;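 note: 0% = vehicle wells with protein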
An asterisk follows results filed as active; ! = a repeat was not active.

SMILES | FBW7 act | TEAD-YAP block | GPR151 ag | MITF inh
CCN(CC)C(=O)C1CCCN(c2nc3ncnc(Nc4ccc(NC(C)=O)cc4)c3[nH]2)C1 (stereo unspecified) | -0.1 | 12.1 | -0.4 | 3.1
c1ccc2c(c1)CCN(c1nccc(Nc3ccc(N4CCOCC4)cc3)n1)C2 | -0.3 | 40.5* | 0.5 | 6.7
O=C(NC(=S)NCc1cccnc1)c1cc2ccccc2o1 | 0.1 | -6.2 | -0.7 | 11.6
O=C(NCCc1ccc(Cl)cc1)c1cn(-c2ccc3[nH]ncc3c2)nn1 | 0.6 | -7.5 | -0.5 | -1.4
O=C1CCC(=O)N1CCC1=CCCCC1 | 0.5 | 14.0 | 0.9 | 3.6
Nc1ncn([C@@H]2O[C@H](CO)[C@@H](O)[C@H]2O)c(=O)n1 | -0.2 | 83.3* | 1.6 | -9.8
CNC(=O)c1ccccc1Nc1cc(Nc2ccc(N3CCOCC3)cn2)ncc1C(F)(F)F | 0.1 | 85.6* | -2.0 | 3.5
COc1ccc2nc(N3CCC(NCC(C)C)CC3)nc(C)c2c1 | 0.3 | -5.3 | -1.8 | -35.1
Cc1ccc(S(=O)(=O)N2CCCCC2CC(=O)Nc2nccs2)cc1 (stereo unspecified) | 0.2 | 4.3 | 3.7 | -6.6
CCN1/C(=C/c2ccc3cc(OC)ccc3[n+]2CC)Sc2ccc(OC)cc21 | -0.6 | 87.5* | 3.8 | 30.2
COc1ccc(C(=O)N2CCN(c3cccc(C)c3C)CC2)cc1 | -0.1 | 1.4 | 0.7 | 6.4
N#Cc1ccc(-c2cnc3ccc(NCCCO)nn23)cc1 | -0.3 | 49.5* | 0.4 | -16.6
COc1ccc(C2C(C#N)=C(N)Oc3c2sc2ccccc32)cc1OC (stereo unspecified) | 0.1 | 56.2* | 1.6 | 7.9
COc1ccccc1OCC(=O)Nc1ccccc1C(=O)O | -0.1 | -56.8 | -4.2 | -6.6
O=C(O)CN1C(=O)/C(=N\N2C(=O)CSC2=S)c2ccccc21 | -0.3 | 4.6 | -0.7 | 55.5*
CC1=CC(C)(C)N2C(=O)C(=O)c3cc(OC(=O)C4CCCO4)cc1c32 (stereo unspecified) | -0.1 | 56.7* | 0.3 | 11.6
COc1ccc(-c2cccc3cnc(NC4CCC(C(=O)N5CCCC5)CC4)nc23)cc1F (stereo unspecified) | 1.7 | 82.9*! | -2.5 | 8.7
O=C(N/N=C\c1ccccc1[N+](=O)[O-])c1n[nH]c2c1CCCC2 | -0.1 | 54.3* | -7.8 | 22.9
COc1cccc(C(=O)Nn2c(-c3ccc(C(C)(C)C)cc3)nc3ccccc3c2=O)c1 | 0.0 | 41.5* | 0.9 | 6.8
COc1cccc(C(=O)COC(=O)CCC(=O)Nc2ccc([N+](=O)[O-])cc2)c1 | -0.1 | 0.3 | 1.4 | -0.2
Cc1nnc(SCC(=O)c2cc(C)n(Cc3cccs3)c2C)s1 | -0.1 | 61.9* | 1.1 | 1.7
CCOc1ccccc1-c1cc(C(=O)N/N=C(/C)c2ccc(OC)c(OC)c2)[nH]n1 | 0.3 | 39.5* | 0.5 | 9.0
O=C(CN1CCN(S(=O)(=O)c2ccc(Br)cc2)CC1)Nc1cccc(F)c1 | 0.4 | 1.8 | -1.8 | 3.5
c1ccc(CCn2c(-c3ccc(-c4ccccc4)cc3)csc2=Nc2ccccc2)cc1 | 0.3 | -6.3 | -1.0 | -18.7
CCOc1cc(C#N)c(NC(=O)c2ccco2)cc1OCC | 0.1 | 52.1* | -0.2 | 1.9
SMILES | FBW7 act | TEAD-YAP block | GPR151 ag | MITF inh
Cc1sc(NC(=O)COc2ccccc2)c(C(N)=O)c1-c1ccccc1 | 0.1 | 74.9* | -0.1 | 3.7
CCOC(=O)c1c(NC(=O)c2nn3c(C(F)(F)F)cc(-c4ccccc4)nc3c2Br)sc2c1CCCCC2 | -0.2 | -3.5 | 0.0 | -2.4
COc1ccc(S(=O)(=O)Nc2ccc3c(c2)CCCN3C(C)=O)c(OC)c1 | -0.1 | 7.2 | 1.1 | 11.8
O=C(NCC(c1cccnc1)N1CCN(c2ccccc2)CC1)c1ccccc1F (stereo unspecified) | 0.6 | 18.3 | -0.2 | 2.8
O=C(/C=C/Nc1ccc(F)cc1F)c1cccs1 | 0.5 | 73.4* | 0.5 | 30.1
Cc1ccc(NCC(O)Cn2c3ccc(Cl)cc3c3cc(Cl)ccc32)cc1 (stereo unspecified) | 0.0 | 13.5 | 0.6 | -4.8
CCCc1cc(=O)[nH]c2nnc(SCC(=O)Nc3ccccc3OC)n12 | 0.5 | -1.0 | -1.7 | 11.1
O=C(NCCc1ccc(Cl)cc1)C1CCC(CNc2c(N3CCCC3)c(=O)c2=O)CC1 (stereo unspecified) | -0.1 | -1.0 | -0.7 | 3.3
Cc1ccc2cc3c(N)c(C(=O)Nc4nc(C)c(C)s4)sc3nc2c1 | -0.2 | -49.1 | -0.8 | 0.0
COc1ccc(CCNC(=O)CSc2nc3ccccc3c(=O)n2NC(=O)Cc2ccccc2)cc1OC | 0.0 | -2.2 | 0.6 | -7.8
COc1ccc([C@@H]2CCN(C(=O)c3cc(F)cc(F)c3)C[C@H]2O)cc1 | 0.1 | -8.6 | -0.5 | -8.4
COc1ccc(OC)c(Nc2ncnc3c2cnn3-c2cccc(C)c2)c1 | 0.0 | 41.9* | 0.3 | -7.6
Cc1cc(/C=N/NC(=O)c2cccc(N(C)C)c2)c(C)n1-c1cc(C(=O)O)cc(C(=O)O)c1 | -0.3 | -26.0 | -0.7 | 51.8*
Ic1ccc(OCCCCN2CCNCC2)cc1 | 0.1 | -54.1 | 0.3 | 13.7
O=C(c1ccc(S(=O)(=O)N2CCCCCC2)cc1)N1CCN(c2nc3ccccc3s2)CC1 | 0.0 | 2.5 | -0.2 | 0.4

Source: PubChem
